Assay results as given in PubChem BioAssay AID1578 (Sanford-Burnham Center for Chemical Genomics, 2009).
The campaign covered roughly 290,000 compounds. About 3,000 (1%) were called active. The sample holds actives, similar compounds and a random draw of the others, so the mix is not that of the screen. Cut-off read from the data, not from the text of the source: active = inhibition mostly above about 36% (no sharp cut-off); inactive = mostly below about 34%.

assay: NOD1 signaling inhibitors, primary screen, cell-based, luminescence, uHTS (AID 1578); conditions: NOD1-driven NF-kB luciferase reporter cells, at 4 µM, stronger effect = higher value;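 note: HEK-293T reporter cells stimulated with the NOD1 agonist gamma-tri-DAP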

inhibition, active:
COc1cc(C(=O)NCCCc2nc3ccccc3n2Cc2cc(C)ccc2C)cc(OC)c1OC 68.1%, c1ccc(-c2noc(-c3ccc4c(c3)OCO4)n2)nc1 64.7%, CCN(CC)CCNc1cc(C)nc2c1C(=O)C(=O)C=C2N1CCCCC1 101%, CCCC(=O)C1=C(O)C(C(=O)OC)C(C)(C)CC1=Nc1cccc2ccccc12 (stereo not drawn) 53.5%, O=c1[nH]c(/C(Cl)=C/c2cc(Cl)ccc2O)nc2cc(Cl)ccc12 81.7%, O=C(NCC1CCCO1)c1cc2c([nH]c3ccccc32)c(-c2cccc(Cl)c2)n1 (stereo not drawn) 73.1%, O=C(Nc1cccc(C(=O)O)c1)Nc1ccc2c(c1)OCO2 74.1%, C=CCn1c(Sc2ncc([N+](=O)[O-])s2)n[nH]c1=O 30.1%, CCOC(=O)c1c(C)[nH]c(C(=O)C(C)Cl)c1C (stereo not drawn) 58.6%, Brc1ccc(CNCC2CCCO2)cc1 (stereo not drawn) 64.4%, COc1ccccc1/C=C/C(=O)/C=C/c1ccccc1O 94.3%, COc1ccc(CNC(=O)C(c2ccc(C)o2)N(Cc2cccs2)C(=O)Cc2cccs2)cc1 (stereo not drawn) 68.3%, CN(C)CCC(=O)c1ccc2c(c1)OCO2 59.1%

inhibition, inactive:
Cc1cccc(C)c1NC(=O)C(C)N1CCCC1 (stereo not drawn) 5.2%, CCOc1cc(/C=C2/C(=O)ON=C2C)cc(Br)c1O 25.8%, COc1cc2c(=O)n(CCC(=O)NCC3CCCO3)c(=O)n(CC(=O)Nc3ccc(C)c(C)c3)c2cc1OC (stereo not drawn) -11.3%, COCCCNC(=O)C(=O)Nc1cc2c3c(c1)CCC(=O)N3CCC2 19.6%, C=CCC(O)(CCN1CCCCC1)c1ccccc1 (stereo not drawn) -19.4%, O=C(Nc1ccccc1)Nc1cccc(C(F)(F)F)c1 -33.9%, COc1ccc(C2(C)NC(=O)N(CC3CCCCC3)C2=O)cc1 (stereo not drawn) 1.3%, Nc1nonc1-n1nnc(C(=O)N/N=C/c2ccccc2)c1CN1CCc2ccccc21 -21.6%, COc1ccc(C(=O)NNC(=O)Nc2ccc(C)cc2)cc1 -1.6%, CCN(C(=O)Cn1c(=O)oc2ccccc21)C1CCS(=O)(=O)C1 (stereo not drawn) -9.7%, C=CCNC(=S)Nc1ccc(OC(F)F)c(Cl)c1 -16.4%, CC(C)N(CCCNC(=O)c1ccc(CS(=O)(=O)c2c(Cl)cccc2Cl)o1)Cc1ccccc1 -4.4%, Cc1cc(=O)[nH]c(N/N=C/c2ccc(-c3ccc(F)cc3)o2)n1 -56.3%, c1ccc(-c2ccc(-c3nc(-c4ccncc4)no3)cc2)cc1 28.9%, CCCNC(=O)c1onc(CSc2cccc(OC)c2)c1C(=O)NCCC -4%, CC1Cc2ccccc2N1C(=O)CN1CCC(n2nnc3cc(C(F)(F)F)ccc32)CC1 (stereo not drawn) 23.9%, c1coc(C2=NCCc3ccccc32)c1 -18%, Cc1nc2ccc(S(=O)(=O)Nc3cccc(-c4nc5cccnc5s4)c3C)cc2s1 -33.3%, CCCCCCc1cc2cc(C(=O)Nc3ccccc3OC)c(=O)oc2cc1O -4.9%, CCCn1cccc(C(=O)Nc2ccc(OC)cc2)c1=O -3.2%, COc1ccc(CCNC(=O)COC(=O)/C=C/c2ccc(OCC#N)c(OC)c2)cc1 -30.9%, COc1cc(/C=C(\C#N)C(=O)N2CCOCC2)ccc1OCc1ccccc1 -23.3%, Cc1ccccc1C1C(C#N)=C(N)N(N(C)C)C2=C1C(=O)CC(C)(C)C2 (stereo not drawn) -10.1%, Cc1ccc(-n2c([S-])c(C(=O)NC(C)c3ccccc3)[n+]3ccccc23)cc1 (stereo not drawn) -40.2%, COc1cc(OC)cc(C(=O)N[C@H](C(=O)OCC(=O)Nc2ccc(F)c(F)c2)C(C)C)c1 -11.6%, CCC1=Nc2cc(C(=O)NCC3CCCO3)ccc2Sc2ccc(Cl)cc21 (stereo not drawn) 1%, Cc1cccc(NC(=O)Cn2c(O)c(N=NC(N)=S)c3ccccc32)c1 -3.4%, Cc1ccc(N/C(=C\C(=O)c2ccccc2)C(=O)O)cc1 -33.5%, CC(=O)Nc1ccc2[nH]c3ccccc3c2c1 -15.1%, Nc1ccc(S(=O)(=O)Nc2nc3ccccc3o2)cc1 -21.3%, COCCNC(=O)C(c1ccc(C)o1)N(C(=O)C(=O)NC1CCCCC1)c1ccc(F)cc1 (stereo not drawn) -37.3%, CCCCN(c1ccccc1)c1ncnc2nc[nH]c12 36.9%, O=C(Nc1ccc(OC(F)F)c(Cl)c1)Nc1ccc2c(c1)OCO2 -34.5%, COc1cc(C2C3C(C)N(C)C(=O)N(C)C3N(C)C(=O)N2C)ccc1O (stereo not drawn) -20.9%, Cc1ccc2c(Cl)c(C(=O)Nc3cc(C)on3)sc2c1 -79.3%, CCCCc1nc2sc3c(SCCN(C)C)ncnc3c2c2c1CCC2 -4.1%, CCn1cc(C(=O)NCc2cccc(F)c2)c(=O)c2cc(F)c(N3CCN(C(=O)c4ccco4)CC3)cc21 0.3%, O=C(Cc1ccc(Br)cc1)NC1CCCc2ccccc21 (stereo not drawn) -30.2%, CCCOc1ccc(OCCCCNC(C)CC)cc1 (stereo not drawn) 0.5%, COc1cc(NC(=O)c2ccco2)c(OC)cc1NC(=O)CSc1ncc(-c2ccc(F)cc2)[nH]1 -33.5%, C=C1CCC[C@]2(C)C[C@H]3OC(=O)C(CN[C@@H](C)c4ccccc4)[C@H]3CC12 (stereo partly drawn) -16.5%, COc1ccc(Oc2nc3c(c(=O)n(C)c(=O)n3C)n2C)cc1 18.3%, COC(=O)Nc1ccc(C)c(NC(=O)OC)c1 -7.3%, O=C(NCc1ccccc1)C1CCC1 -29%, CCOC(=O)CNC(=O)CSc1nnc(NC(=O)c2ccc(S(=O)(=O)N3CCOCC3)cc2)s1 -3.6%, Cc1ccc(OC(=O)c2ccncc2)c(C)c1 -45.8%, O=C(O)c1ccc(N/N=C/c2ccc(-c3ccccc3)cc2)cc1 -27%, Cc1cccc(C)c1N1CCN(c2nc(N(C)C)oc(=O)c2C#N)CC1 18.2%, COc1ccc(Nc2nc(-c3ccc(OC)cc3)cs2)cc1 -34.6%, COc1cccc(CN2CCNC(=O)C2CC(=O)N2CCCCO2)c1OC (stereo not drawn) -10.5%, C/C(=N/Nc1ncc(C(F)(F)F)cc1Cl)c1ccncc1 -9%, COc1ccc(S(=O)(=O)Nc2ccc(O)c(Sc3ncn[nH]3)c2)cc1 -28.8%, O=C(c1ccc(Oc2ccccc2)cc1)C1CCCN(C(=O)c2cnccn2)C1 (stereo not drawn) -4.3%, COc1ccc(OCCN2CCN(C(=O)c3ccc(OC)c(OC)c3)CC2)cc1 -11.7%, Cc1ccc(-c2cc(C(F)(F)F)c(C#N)c(=O)[nH]2)cc1 1.8%, CCOC(=O)c1nc2nc(C)cc(=O)n2[nH]1 -8.6%, CCn1c2c(c3cc(Br)ccc31)CCC/C2=N\O 15.3%, CC1CCCC(C)N1C(=O)c1cc(-c2cccs2)on1 (stereo not drawn) -28.6%, COc1ccc(O)c(/C=C2/SC(=S)N(Cc3ccccc3)C2=O)c1 -3.5%, CCN1CCN(Cc2ccc(NC(=O)c3ccc(C)c(NC(=O)c4cc(-c5ccc(Br)cc5)n[nH]4)c3)cc2C(F)(F)F)CC1 -4.1%, Nc1cc(=O)[nH]c(SCc2ccccc2Cl)n1 -3.2%, Nc1nc(COc2ccccc2C=O)nc(Nc2ccccc2)n1 -7.7%, Cc1cc(=O)oc(C)c1C(=O)NNC(=O)C1(C)CC1Br (stereo not drawn) -8.9%, Cc1ccc(S(=O)(=O)Nc2ccccc2-c2ccccc2)cc1 18.4%, Nc1ccc(Oc2ccc(F)cc2)nc1 -4.6%, CCOc1ccc(/C=C/c2nc(C#N)c(NCCCN(C)C)o2)cc1 2.8%, CC1=CC(C)(C)N2C(=O)C3(C(C#N)=C(N)Oc4cc(C)oc(=O)c43)c3cccc1c32 (stereo not drawn) -1.1%, O=C(NCc1ccccc1)C1=C[C@H](c2csc3ccccc23)C[C@H](OCc2ccc(CO)cc2)O1 -5.8%, CCOC(=O)C1CCN(CC(O)COCc2ccc(Cl)cc2)CC1 (stereo not drawn) -12.3%, Cc1ccc(S(=O)(=O)/N=C(/Nc2ccc3[nH]c(=O)[nH]c3c2)c2ccc(F)cc2)cc1 3.8%, CC1=C/C(=N\NC(=S)NCCc2ccccc2)CC(C)(C)C1 -43.4%, COc1cc(SC)ccc1C(=O)Nc1ccc(Cl)cn1 16.3%, CN(CC(=O)Nc1ccccc1Cl)C(=O)c1cc(=O)[nH]c2ccccc12 -12.4%, CCCCC(=O)Nc1cccc(-c2cn3ccccc3n2)c1 -43.7%, COc1ccc([C@@H]2[C@@H]3C(=O)N(C(C)(C)C)C(=O)[C@@H]3[C@]3(Cc4ccc(Cl)cc4)C(=O)N(c4cccc(C)c4)C(=O)N23)cc1 13.2%, COc1ccc(C(C(=O)NCC2CCCO2)N(C(=O)CNC(=O)c2cccs2)c2ccc(C)cc2)cc1OC (stereo not drawn) 4.3%, COc1cc(NC(=O)c2ccccc2)c(OC)cc1Cl -16.7%, CC(C)CC(C(=O)NC(C)(C)C)N(Cc1cccs1)C(=O)c1snc(C(N)=O)c1N (stereo not drawn) -13.4%, C/C(=N\NC(=O)C1CC1)c1cccs1 -17.5%, FC(F)(F)c1ccc(C2NCCc3sccc32)cc1 (stereo not drawn) -38.2%, CCOC(=O)c1c(NC(=O)c2cccc(N3C(=O)CCC3=O)c2)sc2c1CCN(CC)C2 -16.7%, Nc1ccc(Br)cc1C(NCC(=O)O)c1ccccc1 (stereo not drawn) -19%, CCOC(=O)C1CCN(Cc2cc(C(C)C)c(O)c(C(C)C)c2)CC1 -13.9%, CC1(c2cc([N+](=O)[O-])cc([N+](=O)[O-])c2)CC(C)(C)N(C(=O)c2ccccc2)c2ccccc21 (stereo not drawn) 4.5%, CCOC(=O)C1(Cc2ccccc2)CCN(Cc2ccc(C)s2)CC1 -14.9%
